Assay results reported in PubChem BioAssay.
Unmarked numbers belong to inactive results. How the calls were made is not given here.

The molecules below were run against Pantothenate synthetase (Mycobacterium tuberculosis (strain ATCC 25618 / H37Rv)) (UniProt P9WIL5) (assay: Recombinant Mtb pantothenate synthetase (PanC) inhibitors, coupled enzyme, confirmatory (AID 375;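 further: 0% = full reaction with vehicle and 100% = no enzyme background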)). Settings: coupled enzyme assay; at 10 µM, active compounds read high.
Pantothenate synthetase (Mycobacterium tuberculosis (strain ATCC 25618 / H37Rv)), sequence (P9WIL5 whole entry, looked up): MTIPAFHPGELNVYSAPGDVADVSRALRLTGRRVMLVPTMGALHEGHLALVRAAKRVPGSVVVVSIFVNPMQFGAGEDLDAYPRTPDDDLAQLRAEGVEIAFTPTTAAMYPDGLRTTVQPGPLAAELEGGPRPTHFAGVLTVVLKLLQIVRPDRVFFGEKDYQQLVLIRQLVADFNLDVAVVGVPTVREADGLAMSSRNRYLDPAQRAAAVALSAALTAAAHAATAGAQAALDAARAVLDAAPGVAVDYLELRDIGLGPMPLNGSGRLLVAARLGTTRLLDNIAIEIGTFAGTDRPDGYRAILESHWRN

| SMILES | inhibition |
| --- | --- |
| COC(=O)Nc1ccc(S(=O)(=O)N2CCCCCC2)cc1 | 0% |
| O=C(NCCc1cccc(Cl)c1)c1cccnc1 | 12% |
| COCCOC(=O)c1[nH]c2c(c1C)C(=O)CC(c1ccco1)C2 (stereo not given) | 3% |
| CCOc1ccc(C(=O)Nc2cc(C)on2)cc1OCC | 6% |
| COC(=O)c1cccc(NC(=O)CSc2nnc(COc3ccccc3)n2C)c1 | 0% |
| COc1ccccc1NC(=O)C(O)C(O)C(=O)Nc1ccccc1OC (stereo not given) | 3% |
| CC(=O)C1=C(C)NC(SCSc2ccccc2)=C(C#N)C1c1cccnc1 (stereo not given) | 4% |
| COc1ccc(C(=O)NCCSc2ccccn2)cc1 | 5% |
| COC(=O)c1cccc(NC(=O)C2COc3ccccc3O2)c1C (stereo not given) | 0% |
| COC(=O)COc1ccc(S(=O)(=O)NCCC2=CCCCC2)cc1 | 2% |
| CCC(C(=O)Nc1ccccc1C(=O)N1CCCC1)N1C(=O)c2ccccc2C1=O (stereo not given) | 6% |
| CC1(C)NC(=O)N(CNc2cc(Cl)ccc2Cl)C1=O | 0% |
| COc1ccccc1OCC(=O)Nc1ccc(S(=O)(=O)Nc2nc(C)cc(C)n2)cc1 | 1% |
| O=C(CSc1nc2ccccc2s1)N1CCN(C(=O)c2ccco2)CC1 | 0% |
| COc1ccc(S(=O)(=O)Nc2ccc(F)c(Cl)c2)cc1OC | 0% |
| COc1ccc(OC)c(-c2nnc(SCC(=O)NC3CCCCC3)o2)c1 | 0% |
| Cn1cc(CC(=O)Nc2cccc(C#N)c2)c2ccccc21 | 6% |
| O=C(CS(=O)(=O)c1cn(Cc2ccc(F)cc2)c2ccccc12)N1CCCCC1 | 0% |
| Cc1nnc(NS(=O)(=O)c2ccc(N)cc2)s1 | 0% |
| C[C@]12CCC(=O)C=C1CC[C@@H]1[C@@H]2C(=O)C[C@@]2(C)[C@H]1CC[C@]2(O)C(=O)CO | 0% |

| SMILES | inhibition |
| --- | --- |
| O=C(Cn1ncc2c1-c1ccccc1OC2)Nc1ccc(Cl)cn1 | 6% |
| OCc1cn(-c2ccccc2)nc1-c1ccc2c(c1)OCCO2 | 0% |
| CC(C)OC(=O)c1cccc(C(=O)O)n1 | 4% |
| CCOC(=O)CSc1nnc(-c2ccc(Cl)cc2Cl)o1 | 2% |
| Cc1c(N=C2SCC(=O)N2c2c(C)n(C)n(-c3ccccc3)c2=O)c(=O)n(-c2ccccc2)n1C | 3% |
| O=C(COc1ccccc1)Nc1nc2ccccc2[nH]1 | 0% |
| O=C1CCC(C(=O)N(Cc2ccco2)C2(C(=O)NC3CCCC3)CCCCC2)N1 (stereo not given) | 0% |
| O=C(Cn1nnc(-c2cccs2)n1)OC1CCCCC1 | 4% |
| O=C(CNS(=O)(=O)c1ccc(Br)s1)N1CCCC1 | 0% |
| CCN(CC)S(=O)(=O)N1CCC(C(=O)NC2CCCc3ccccc32)CC1 (stereo not given) | 0% |
| O=C(O)c1ccccc1C(=O)Nc1ccccc1 | 0% |
| COC(=O)c1ccc(CSc2nnnn2Cc2ccccc2)cc1 | 0% |
| COc1ccc(Cl)cc1NC(=O)COc1cccc(-n2cnnn2)c1 | 0% |
| CCc1cc2c(=O)c(-c3cscn3)coc2cc1O | 0% |
| O=C(CNC1CCCCCC1)Nc1ccc(S(=O)(=O)NC2CC2)cc1 | 2% |
| Cc1cccc(OCc2nc(C#N)c(NCCN(C)C)o2)c1 | 1% |
| CCc1ccc2oc(-c3cc(N)ccc3Cl)nc2c1 | 2% |
| O=C(O)CCC(=O)NC1CCCCC1NC(=O)CCC(=O)O (stereo not given) | 0% |
| Cc1cccc(CN2CCN(C(c3ccccc3)c3ccc(Cl)cc3)CC2)c1 (stereo not given) | 11% |
| Cc1ccc(S(=O)(=O)NCCN2CCOCC2)cc1C | 3% |
